Records with an inconclusive call do not appear. Where a call stands in place of a potency, no number is given. Active and inactive are the calls of the source. The call rests on the fitted dose curve; in most records, active means well fitted cell-killing curve with a large enough effect; inconclusive means small, poorly fitted or top-dose-only effect, or effect the other way; inactive means flat fitted curve, though single readings scatter.
Potency means the concentration at half of the fitted maximal effect.

For the first test, the system named is HeLa. In words: Primary qHTS to identify gynecologic anti-cancer compounds using libraries of approved drugs and bioactive compounds (AID 1345084). Further: nearly all actives have a fitted effect of over 55% in size. As to conditions: Gynecologic cancer cell panel viability, ATPlite luminescence, 48 h; series mostly up to 57.5 µM. The procedure, abridged:
(§1)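 Five-concentration response, 48 h; readout is ATP-driven luciferase luminescence.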
For orientation: In qHTS, concentration-response curves come from the screen itself.
`CC1(O)CCCC2(C)C1CCC13CC(CO)C(CCC12)C3` (configuration not stated): the Potency result is “inactive”.
As to `CC(=O)/C=C/[C@H]1[C@](C)(O)[C@@H](O)[C@H](OC(C)=O)C2C(C)(C)CCC[C@@]21C` (some centres not stated), the Potency entry is “inactive”.
Consider `C=C(C(=O)OC)C1C(O)CC2(C)C(=O)CCC(O)(CO)C2C1O` (configuration not stated), for which the Potency result was “inactive”.

The test system of the next test is Hek293T. The description is as above. The conditions noted are these: Gynecologic cancer cell panel viability, ATPlite luminescence, 48 h, control line for the selectivity index; series mostly up to 57.5 µM. The procedure, abridged: as §1
In general terms: In ATP-based viability assays light output follows the ATP content of the culture.
For the molecule `COC(=O)CC(C)(O)CC(=O)OCc1ccc(O[C@@H]2O[C@H](CO)[C@@H](O)[C@H](O)[C@H]2O)cc1` (some centres not stated), the Potency entry is “inactive”.
In the case of `CC[C@@H](O)C[C@@H]1C(C)=C[C@@H]2CCCC[C@@H]2[C@@]1(C)C(=O)O`, the Potency result is “inactive”.
Same read-out and setting: then `C=C1CCC2C(C)(C(=O)O)CCCC2(C)C1CC/C(=C\CO)CO` (configuration not stated), with “inactive”; and `Cc1oc2ccccc2c1CNC(=O)NCc1cccs1`, with “inactive”.
`CCC(C)C(=O)OC1CC(C)C=C2C=CC(C)C(CCC(O)CC(O)CC(=O)O)C21` (configuration not stated): the Potency entry is “inactive”.
In the case of `C[C@]12C=C[C@@]3(CCC4[C@](C)(CO)CCC[C@@]4(C)C3CC1)C2` (some centres not stated), the Potency result was “inactive”.
In the case of `CC(C)CC1NC(=O)C(C)NC(=O)C(CC(C)C)OC(=O)CCCNC1=O` (configuration not stated), the Potency result is “inactive”.
With `COC1/C=C/C(C)(O)C(SCC(N)C(=O)O)CC(=O)OC(C)C(C)CC/C=C/1C` (configuration not stated), the Potency entry is “inactive”.
In the case of `CC/C=C\CC1C(=O)C=CC1(CCCCCCCC(=O)O)OC(C)=O` (configuration not stated), the Potency entry is “inactive”.
For the molecule `CC1OC(OC2C(C)OC(OC3C(O)C(CO)OC(O[C@H]4CC[C@@]5(C)C(CC[C@]6(C)C5CC=C5C7[C@@H](C)[C@H](C)CC[C@]7(C(=O)O)CC[C@]56C(=O)O)C4(C)C)C3O)C(O)C2O)C(O)C(O)C1O` (some centres not stated), the activity change, negative = cytotoxicity was -7.85% [at 11.6 µM] (inactive).
In the case of `C[C@@H]1O[C@@H](OC[C@H]2O[C@@H](OC(CCCCc3ccc(O)cc3)CCc3ccc(O)cc3)[C@H](O)[C@@H](O)[C@@H]2O)[C@H](O)[C@H](O)[C@H]1O` (some centres not stated), the Potency entry was “inactive”.
Consider `CC(c1ncncc1F)C(O)(Cn1cncn1)c1ccc(F)cc1F` (configuration not stated), for which the Potency entry was “inactive”.
Regarding `CC1(C=O)CC[C@]2(C(=O)O[C@@H]3O[C@H](CO)[C@@H](O)[C@H](O)[C@H]3O)CC[C@]3(C)C(=CCC4[C@@]5(C)C[C@H](O)[C@H](O[C@@H]6OC[C@@H](O)[C@H](O)[C@H]6O)[C@@](C)(CO)C5CC[C@]43C)C2C1` (some centres not stated), the activity change, negative = cytotoxicity was -2.72% [at 11.6 µM] (inactive).
Take `O=C(O)/C=C/c1cc2c(cc1O[C@@H]1O[C@H](CO)[C@@H](O)[C@H](O)[C@H]1O)OCO2`: the Potency result is “inactive”.
`CC(C)O[C@@H]1O[C@H](CO)[C@@H](O)[C@H](O)[C@H]1O`: the Potency result is “inactive”.
Still for that read-out and setting: next, `CC1=C2C3OC(=O)C(C)C3(O)CCC2(C)CCC1O` (configuration not stated): “inactive”; `COC(=O)CC1CC(c2ccc(O)cc2)=NO1` (configuration not stated): “inactive”.
Regarding `CC(=O)C12OC(C)(C)OC1CC1C3CCC4=CC(=O)C=CC4(C)C3(F)C(O)CC12C` (configuration not stated), the Potency entry is “inactive”.
With `C[C@H]1O[C@@H](O[C@H]2CC[C@@]3(C)C(CC[C@]4(C)C3CC=C3C5CC(C)(C)CC[C@]5(C(=O)O)CC[C@]34C(=O)O)C2(C)C)[C@H](O)[C@@H](O)[C@@H]1O` (some centres not stated), the Potency result is “inactive”.
Regarding `C=C1CCC2C(C)(C(=O)OC)CCCC2(C)C1CCC(C)CC(=O)O` (configuration not stated), the Potency entry was “inactive”.
Take `COc1ccccc1Oc1ccc(N(Cc2cccnc2)S(=O)(=O)CC(F)(F)F)cc1`: the Potency entry is “inactive”.
`COc1ccc(Cl)c(Nc2nc3ccccc3nc2NS(=O)(=O)c2cccc(NC(=O)C(C)(C)N)c2)c1`: the Potency result is “inactive”.
Take `COC(=O)C1=CO[C@@H](O[C@@H]2O[C@H](CO)[C@@H](O)[C@H](O)[C@H]2O)[C@H]2[C@@H]1C=C[C@@]21C=C([C@H](C)O)C(=O)O1`: the Potency result is “inactive”.
Regarding `CC1(C)CC2=C3C=CC4C5(C)CCC(O)C(C)(C)C5CCC4(C)C3(C)CCC2(C)C(O)C1` (configuration not stated), the Potency result is “inactive”.
Consider `O=C(O)c1ccc(OC2OC(CO)C(O)C(O)C2O)cc1` (configuration not stated), for which the Potency entry is “inactive”.
Consider `CC(C)CN(C[C@@H](O)[C@H](Cc1ccccc1)NC(=O)O[C@@H]1CO[C@H]2OCC[C@H]21)S(=O)(=O)c1ccc(N)cc1`, for which the Potency entry is “inactive”.
Turning to `C=C1C[C@]23C[C@H]1CC[C@H]2[C@@]1(C)CCC[C@@]2(C)C(=O)O[C@@H]([C@@H]3O)[C@@H]12`, the Potency result is “inactive”.
Take `CC(=O)O[C@H]1C[C@@]2(C)[C@@H](CC[C@H]3[C@@]4(C)C=CC(=O)[C@@H](C)[C@@H]4[C@H](O)C(=O)[C@@]32C)/C1=C(/CCC=C(C)C)C(=O)O`: the Potency entry was “inactive”.
With `COC(=O)N[C@H](C(=O)N1[C@@H]2CC[C@@H](C2)[C@H]1c1nc2ccc(-c3ccc4c(c3)C(F)(F)c3cc(-c5cnc([C@@H]6CCC7(CC7)N6C(=O)[C@@H](NC(=O)OC)C(C)C)[nH]5)ccc3-4)cc2[nH]1)C(C)C`, the Potency result was “inactive”.
With `COc1ccc(C2(O)c3ccccc3NC(=O)C2O)cc1` (configuration not stated), the Potency entry was “inactive”.
On to `O=C(CN1C(=O)C2(CCCC2)NCC1c1cc(F)cc(F)c1)Nc1ccc2c(c1)CC1(C2)C(=O)Nc2ncccc21` (configuration not stated), for which the Potency entry was “inactive”.
Take `C=C1C(=O)OC2CC3(C)C(CC12)C(C)=CC(O)C3OC(C)=O` (configuration not stated): the Potency entry is “inactive”.
Turning to `C[C@@H]1O[C@@H](O[C@H]2[C@H](OC(=O)[C@]34CCC(C)(C)C[C@H]3C3=CCC5[C@@]6(C)C[C@H](O)[C@H](O[C@@H]7O[C@H](CO)[C@@H](O[C@H]8OC[C@](O)(CO)[C@H]8O)[C@H](O)[C@H]7O)[C@@](C)(CO)C6[C@H](O)C[C@@]5(C)[C@]3(C)C[C@H]4O)OC[C@H](O)[C@@H]2O)[C@H](O)[C@H](O)[C@H]1O[C@@H]1OC[C@@H](O)[C@H](O[C@@H]2OC[C@](O)(CO)[C@H]2O)[C@H]1O` (some centres not stated), the activity change, negative = cytotoxicity is 2.67% [at 6.55 µM] (inactive).
Consider `O=C(O)[C@H](Cc1ccc(Nc2nccc3ccncc23)cc1)NC1=C(Br)C(=O)C12CCCCC2`, for which the Potency result was “inactive”.
For the molecule `CC(C)C(C(=O)N(C)C(C)C(N)=O)N(C)C(=O)C1CCCN1C(=O)/C=C/C=C/C(O)C(C)O` (configuration not stated), the Potency entry is “inactive”.
On to `Nc1nc2c(c(=O)[nH]1)C[C@@H](CCc1ccc(C(=O)N[C@@H](CCC(=O)O)C(=O)O)cc1)CN2`, for which the Potency is 316 nM (active).
Take `CC1(O)CCCC2(C)C1CCC13CC(CO)C(CCC12)C3` (configuration not stated): the Potency result is “inactive”.
The same measure, in the same setting: next, `CC(=O)/C=C/[C@H]1[C@](C)(O)[C@@H](O)[C@H](OC(C)=O)C2C(C)(C)CCC[C@@]21C` (some centres not stated): “inactive”; `C=C(C(=O)OC)C1C(O)CC2(C)C(=O)CCC(O)(CO)C2C1O` (configuration not stated): “inactive”.

Source of the values: PubChem BioAssay (NCATS).
